Assay results: ChEMBL document CHEMBL4513216, “Probing the Open Global Health Chemical Diversity Library for Multistage-Active Starting Points for Next-Generation Antimalarials” (ACS Infect Dis, 2020)
Out of some 69,000 compounds screened, about 8,600 (12%) showed an effect of 50% or more. The list comes from a sample in which strong results are over-represented; it also holds similar structures and randomly drawn compounds.

system: Plasmodium berghei; experiment: Screen against P. berghei liver stage (PbLuc), transformed with Luciferase, at 10uM; format: functional, HepG2; conditions: tested at 10 uM

Row | SMILES | INHIBITION [%]
1 | CCc1nccn1CCCNC(=O)c1cnn(-c2ccccc2OC)c1 | -1.45
2 | O=C(c1ccco1)N1CC[C@@H]2[C@H]1CCC(=O)N2c1ccccc1 | 30.3
3 | CCc1cnc2c(c1NCc1ccncc1)c(=O)n(C)c(=O)n2C | 2.3
4 | Cc1cccc(CN2CC[C@H]3C[C@H](C)O[C@@H]3C2)n1 | 56.7
5 | Cc1cc(CN2CCN(CC(O)c3cccc(F)c3)CC2)no1 (stereo not given) | -17.6
6 | Cc1cnn(Cc2cc(F)ccc2F)c1NC(=O)CNC(=O)C1CC1 | 72.3
7 | Cc1ncsc1CCC(=O)NCc1csc(N2CCCC2)n1 | -20.8
8 | CC(CCc1ccc(O)cc1)NC1CCN(C(=O)C(C)C)CC1 (stereo not given) | 42.1
9 | CC(=O)Nc1nc2c(s1)C1(CCCC1)Nc1ccccc1S2 | 41.2
10 | Cc1n[nH]c(CN2CCN(Cc3ccccc3)[C@@H]3CS(=O)(=O)C[C@@H]32)n1 | 18.9
11 | CCc1ncc2c(n1)CN(Cc1nc(-c3ccoc3)no1)CC2 | 27.8
12 | Cc1nn(CC(C)C)c(N(C)C)c1CNCCC(=O)NC(C)C | 13
13 | CNC(=O)[C@H]1C[C@@H]2CN(C(=O)c3ccccn3)C[C@@H]2N1S(C)(=O)=O | 37.2
14 | Cc1nc(CN(C)CC(c2cccs2)N2CCOCC2)no1 (stereo not given) | 15.3
15 | CC(C)(C)C(=O)N1CCCC1c1cc(CO)[nH]n1 (stereo not given) | 3.585
16 | Cc1ccc(CN2CCC3(CC2)CN(C(=O)c2cnccn2)CCO3)o1 | -14.2
17 | CSCC(CCO)NC(=O)c1cccc(C)c1Cl (stereo not given) | 54.1
18 | O=C1CCC2(CCN(Cc3cscn3)CC2)CN1C1CCC(O)CC1 (stereo not given) | -60.7
19 | CCN1C(=O)CCC12CCC(NC(=O)c1cnccn1)CC2 (stereo not given) | -43
20 | FC(F)(F)c1ccc2nc([C@H]3CCN(C4CCOCC4)C3)[nH]c2c1 | 53
21 | Cc1nc(C)n(C2CCCN(C(=O)c3cc(C4CC4)on3)C2)n1 (stereo not given) | 29.2
22 | CC(O)c1cn(Cc2ccccc2)nn1 (stereo not given) | -1.84
23 | O=C1CC(c2ccc3c(c2)OCO3)c2snc(C(=O)O)c2N1 (stereo not given) | 15.1
24 | CCC(=O)N1CCCc2c(cnn2C)C1 | -5.452

Row | SMILES | INHIBITION [%]
25 | COc1cccc(CN(C)C(=O)CN2CCN(c3nccn3C)CC2)c1 | -20.6
26 | CN1CCCCC12Cc1ccccc1CN(C(=O)C1CCCC1)C2 (stereo not given) | 8.49
27 | COCc1ccccc1CNC(=O)CN1CCCC1c1noc(C)n1 (stereo not given) | -1.05
28 | CC(=O)N1CCOC(c2c(C(=O)NC(C)(C)C)sc3ccccc23)C1 (stereo not given) | -84.7
29 | CC(Cn1ccnc1)NC(=O)N(C)Cc1ccsc1 (stereo not given) | 57.4
30 | COc1ccc2[nH]c3c(c2c1)CN(c1cc(NCCO)nc(N)n1)CC3 | 54.8
31 | CC(NC(=O)NCCCc1n[nH]c(N)c1C#N)c1cccs1 (stereo not given) | 58.2
32 | COc1ccc(CN2CCn3cc(CN4CCN(C)CC4)nc3C2)cc1 | 40.4
33 | CCCC(=O)N1CCCN(C(=O)c2oc(C)nc2C)CC1 | 80
34 | Cc1ccc(C(=O)N2CCN3C[C@H](Oc4cccc(F)c4)C[C@H]3C2)cn1 | 0.804
35 | O=C1CCC2(CCC(NCc3ccoc3)CC2)N1 (stereo not given) | 2.58
36 | Cc1nc(-c2ccco2)ccc1C(=O)NCC(=O)N1CCCCC1 | -5.65
37 | CCOCCCNS(=O)(=O)c1ccc2c(c1)NC(=O)C(C)O2 (stereo not given) | 2.55
38 | CN(C)C(CNC(=O)c1ccnc(-n2cncn2)c1)c1ccccc1 (stereo not given) | 9.34
39 | Cc1nn(C)c(C)c1C1CCCN1C(=O)c1ccc(C(N)=O)s1 (stereo not given) | 22.8
40 | CCS(=O)(=O)N1CCC2(CC1)COC(COc1cccnc1)C2 (stereo not given) | 5.63
41 | CC1CCCN(c2ncc(-c3ccccc3F)c(-c3nccn3C)n2)C1 (stereo not given) | 75.45
42 | Cc1nc(C2(NCC(=O)NCCc3cccs3)CCCC2)no1 | -81.3
43 | c1cc2c(cc1CN1C[C@@H]3COC[C@@H](N4CCCC4)[C@@H]3C1)OCO2 | 39.4
44 | CC(=O)Nc1nc(C(=O)N2CCCC2Cn2cccn2)cs1 (stereo not given) | 37.3
45 | Cc1cnn(CC2CN(Cc3ccc(-n4cccn4)cc3)CCO2)c1 (stereo not given) | 40
46 | CN(C)C(=O)c1cccc(CN2CCOC(Cn3cccn3)C2)c1 (stereo not given) | -2.33
47 | COc1cccc2cc(CNCc3ccc(N4CCCC4)nc3)oc12 | 21.6
48 | CO[C@H]1CCN(C(=O)c2ccc3oc(C)cc3c2)C[C@@]12CCCO2 | 45.6

Row | SMILES | INHIBITION [%]
49 | O=S(=O)(Cc1ccc(Br)cc1)NCCO | 28.5
50 | O=C(c1cccc(C2CCNC2)c1)N1CCC(c2ccncc2)CC1 (stereo not given) | -19.1
51 | CN(C)C1CCN(c2cc(-c3ccccc3)nc3ccnn23)C1 (stereo not given) | 74.9
52 | Cc1nc(C(=O)N(C)CC(F)(F)C(F)(F)F)c2ccccn12 | 3.03
53 | COc1ccc(C(C)N2CCC(C(=O)NC3CC3)CC2)cc1Cl (stereo not given) | 41.5
54 | OCc1cnc(Nc2ccccc2)nc1 | -7.27
55 | CCn1cc(NC(=O)NCC(c2ccc(OC)cc2)N(C)C)cn1 (stereo not given) | 34.85
56 | COc1cc(C(C)NCc2ncccc2C)ccc1SC(F)F (stereo not given) | 66.2
57 | CC(C)NC(=O)c1nnn(-c2cccc(C(F)(F)F)c2)c1C1CC1 | 58.5
58 | CC(C)CC(=O)N1CC(=O)c2sc(Nc3ccc(F)cc3)nc2C1 | 51.5
59 | COCc1noc(C2(c3ccc(F)cc3)CC2)n1 | 11.6
60 | COc1cc(C(=O)N(C)Cc2nccn2CC(F)(F)F)ccc1C | 10.7
61 | N#Cc1c(N)nc2c(c1C1CCOC1)CCc1cc(O)ccc1-2 (stereo not given) | -3.12
62 | CN(Cc1ccc2c(c1)OCO2)C(=O)Cn1cccnc1=O | 44.1
63 | Cc1cccc(C2CCN(S(=O)(=O)c3cn(C)cn3)CC2)n1 | -41.8
64 | COc1ccc(NC(=O)N(CC2CCOC2)C2CC2)cn1 (stereo not given) | 12.85
65 | COCC1CC2(CCN(C(=O)c3cnc4ccccc4c3)CC2)CO1 (stereo not given) | 42.1
66 | Cc1cnn(C2CCCN(C(=O)c3ccc(C(N)=O)cn3)C2)c1 (stereo not given) | 44.3
67 | Cc1cnc(C(=O)NC(CN2CCCC2=O)c2ccccc2)cn1 (stereo not given) | -15.543
68 | O=C(Nc1cc(-c2ccccc2)on1)N1CCN(CCO)CC1 | 43.9
69 | c1ccc(N2CCN(Cc3cnc(C4CCCCO4)nc3)CC2)nc1 (stereo not given) | 51.7
70 | CCS(=O)(=O)N1CC[C@H](OC)[C@@H]1Cc1ccncc1 | 28.4
